# Compounds without any hit were thinned out: in the full panel of roughly 79,000, 15% have a hit. Values without a mark were called inactive. Activity calls are given as the source filed them. Cut-off read from the data, not from the text of the source: active = growth inhibition above about 70%; inactive = the rest.
# Tests used:
# [1] = NCI Yeast Anticancer Drug Screen. Data for the rad50 strain (AID 155);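 note: 0% = growth of vehicle-only cultures of the same strain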; conditions: S. cerevisiae rad50 strain growth inhibition, stronger effect = higher value
# Procedure, shortened: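 Vehicle-treated cultures provide the reference for the growth inhibition reported for compound-exposed, repair-deficient yeast.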
# [2] = NCI Yeast Anticancer Drug Screen. Data for the mec2-1 strain (AID 157); conditions: S. cerevisiae mec2-1 strain, stronger effect = higher value
# Procedure, shortened: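 Vehicle-treated cultures served as reference for growth inhibition of compound-exposed mec2-1 yeast.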
# [3] = NCI Yeast Anticancer Drug Screen. Data for the sgs1 mgt1 strain (AID 161);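 note: 0% = growth of cultures given vehicle only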; conditions: S. cerevisiae sgs1 mgt1 strain, stronger effect = higher value
# Procedure, shortened: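 Mutant yeast exposed to compound; growth scored against vehicle-only wells.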
# [4] = NCI Yeast Anticancer Drug Screen. Data for the cln2 rad14 strain (AID 165);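 note: 0% = growth equal to vehicle treated cultures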; conditions: S. cerevisiae cln2 rad14 strain, stronger effect = higher value
# Procedure, shortened: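 Each compound was tested on cln2 rad14 yeast. Inhibition of growth was calculated against vehicle-exposed controls.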
# [5] = NCI Yeast Anticancer Drug Screen. Data for the bub3 strain (AID 167); conditions: S. cerevisiae bub3 mutant strain, stronger effect = higher value
# Procedure, shortened: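 Mutant yeast screening strain plus compound; vehicle-treated cultures serve as the 0% inhibition reference.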
# [6] = NCI Yeast Anticancer Drug Screen. Data for the mlh1 rad18 strain (AID 175); conditions: S. cerevisiae mlh1 rad18 strain growth inhibition, stronger effect = higher value
# Procedure, shortened: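 Vehicle-treated cultures served as the reference for growth inhibition in a yeast strain carrying DNA damage repair alterations exposed to each compound.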
# [7] = at 5.0 µM (retest, dose inferred, filed as 0.5)
# [8] = at 50.0 µM (retest, dose inferred, filed as 5.0)
SMILES,"growth inhibition [1, 7]","growth inhibition [1, 8]",growth inhibition ([1]; at 50.0 µM),"growth inhibition [2, 7]","growth inhibition [2, 8]",growth inhibition ([2]; at 50.0 µM),"growth inhibition [3, 7]","growth inhibition [3, 8]",growth inhibition ([3]; at 50.0 µM),"growth inhibition [4, 7]","growth inhibition [4, 8]",growth inhibition ([4]; at 50.0 µM),"growth inhibition [5, 7]","growth inhibition [5, 8]",growth inhibition ([5]; at 50.0 µM),"growth inhibition [6, 7]","growth inhibition [6, 8]",growth inhibition ([6]; at 50.0 µM)
Cc1ccc(Nc2nc3c(s2)C(=O)c2ccccc2C3=O)c(C)c1,28%,99% (active),98.7% (active),33%,99% (active),99.5% (active),18%,99% (active),99.2% (active),7%,98% (active),98.9% (active),50%,99% (active),99.5% (active),30%,98% (active),97.8% (active)
CCCC(=O)c1ccc(OC)cc1,0%,28%,41.9%,1%,70% (active),-11.3%,0%,13%,14.9%,1%,10%,17.6%,-6%,98% (active),20.9%,-1%,61%,6.25%
Cc1cc(C(=O)c2ccccc2)ccc1O,2%,33%,48%,-6%,36%,36.9%,3%,47%,46.6%,-7%,-16%,-8.4%,-3%,3%,48.7%,-2%,36%,70.1% (active)
O=c1oc2ccccc2c(O)c1/C=N/C(=S)Nc1ccccc1,13%,93% (active),71% (active),-3%,87% (active),34.5%,6%,88% (active),18.5%,0%,32%,20.8%,12%,92% (active),46.9%,9%,97% (active),76% (active)
CN(C)c1ccc(C=Nc2cnc3ccccc3c2)cc1,-10%,10%,-54.4%,-5%,-13%,-14.3%,-4%,-1%,-3.05%,-32%,-14%,-43.7%,2%,5%,-3.65%,0%,10%,-6.35%
Cc1scnc1C(C#N)(c1ccccc1)c1ccccc1,9%,97% (active),98.5% (active),4%,98% (active),98.5% (active),4%,98% (active),98.7% (active),8%,98% (active),98.5% (active),9%,97% (active),98.8% (active),7%,97% (active),98.5% (active)
C[n+]1c(/C=C/c2ccc(Cl)cc2)sc2ccccc21,-4%,36%,60.5%,-6%,51%,51.9%,-11%,36%,73% (active),1%,28%,75.2% (active),-12%,34%,29.6%,11%,50%,78.8% (active)
Clc1ccccc1CCc1cc(-c2ccccc2)n[nH]1,-14%,97% (active),96.8% (active),-26%,98% (active),94.7% (active),-6%,97% (active),95.6% (active),-13%,97% (active),88.9% (active),16%,97% (active),93.2% (active),-4%,97% (active),97.7% (active)
Cc1ccc(S(=O)(=O)CC2(Br)Cc3ccccc3C2=O)cc1 (configuration not stated),79% (active),99% (active),97.3% (active),76% (active),99% (active),98.8% (active),86% (active),99% (active),99.1% (active),24%,99% (active),98.2% (active),85% (active),99% (active),99% (active),75% (active),98% (active),98.5% (active)
Nc1ccc(S(=O)(=O)C23CC4CC(CC(C4)C2)C3)cc1,-2%,96% (active),97.9% (active),-16%,98% (active),98.8% (active),-3%,98% (active),97.7% (active),1%,93% (active),93.5% (active),64%,98% (active),95.8% (active),13%,98% (active),97.5% (active)
O=C(c1ccc([N+](=O)[O-])cc1)C(Br)C(Br)c1ccnc2ccccc12 (configuration not stated),25%,80% (active),98.2% (active),23%,63%,99.1% (active),21%,91% (active),98.9% (active),-1%,69%,96.7% (active),3%,86% (active),98.8% (active),18%,95% (active),98.8% (active)
COc1cccc(/C=C2/Sc3scc(-c4ccccc4)[n+]3C2=O)c1O,14%,20%,80.4% (active),-9%,21%,55.6%,-5%,23%,82.3% (active),-12%,18%,61.8%,-17%,64%,93.1% (active),12%,66%,94.1% (active)
CC(=O)NNc1nc(C)c(C(=O)NNC(=O)C(=O)Nc2ccc(Cl)c([N+](=O)[O-])c2)s1,34%,34%,70.6% (active),19%,19%,20.9%,32%,32%,69.2%,18%,18%,51.6%,19%,19%,55.9%,20%,20%,50.4%
O=C(COC(=O)c1ccc(O)cc1)c1ccc(-c2ccccc2)cc1,-16%,-13%,21.7%,-4%,11%,25.4%,-1%,12%,19.9%,22%,-45%,28.1%,6%,-20%,17.6%,-5%,24%,19.9%
COc1cc(OC(C)C)cc2c1C(=O)C(C(O)(O)C(F)(F)F)=CC2=O,0%,84% (active),72.4% (active),11%,81% (active),85.5% (active),2%,78% (active),47.7%,5%,85% (active),81.2% (active),6%,88% (active),82.9% (active),-8%,77% (active),92.8% (active)
N#Cc1ccc(Cl)cc1[N+](=O)[O-],31%,97% (active),90.3% (active),15%,98% (active),92% (active),36%,96% (active),90.8% (active),38%,96% (active),91% (active),52%,97% (active),90.2% (active),42%,96% (active),90.4% (active)
COc1nc(NC2OC(CO)C(O)C(O)C2O)c(Cl)c(=O)[nH]1 (configuration not stated),1%,1%,47.5%,4%,12%,-0.6%,12%,4%,24.1%,7%,11%,20.6%,4%,14%,15.3%,4%,5%,1.65%
O=C(CCC(NC(=O)OCc1ccccc1)C(=O)OCc1ccccc1)NC(CSCc1ccccc1)C(=O)NCC(=O)Oc1c(Cl)c(Cl)c(Cl)c(Cl)c1Cl (configuration not stated),8%,51%,31%,9%,32%,28.8%,7%,35%,64.2%,-7%,48%,45%,3%,59%,18.8%,8%,54%,60.7%
CCCCCCCCCCC(C(=O)OCCCC)P(=O)(OCCCC)OCCCC (configuration not stated),11%,95% (active),36.4%,9%,95% (active),73.2% (active),8%,86% (active),30.8%,13%,96% (active),81.2% (active),4%,95% (active),21.1%,6%,94% (active),59.3%

# Source: PubChem BioAssay (NCI)
